# S16 viability = toxic to S16 Pmp22-F2sN Schwann cells; S16 Pmp22-F2sN Schwann cells viability, CellTiter-Glo, 24 h; Potency, µM (titrated, usually from 57.5 µM), inactives show top-dose activity change, negative = cytotoxicity, hits mostly cytotoxic; actives 0.48% (n = 43,000); AID 1508642; note: nearly all actives have a fitted effect of over 65% in size
#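 S16 Pmp22-F2sN Schwann cells (500-1,000/well) in phenol-red-free DMEM with 10% FBS received 23 nL compound by pin tool for 24 h at 37 °C. Viability was then read as CellTiter-Glo luminescence after 15 min at room temperature.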
# PMP22 txn prim = PMP22 gene transcription modulation. S16 Pmp22-F2sN Schwann cells (luciferase reporters placed in the Pmp22 gene), FLuc/NLuc coincidence luminescence, 24 h. Potency, µM (doses to about 57.5 µM), inactives show at the top dose activity change, negative = inhibition, actives largely listed as inhibitors. actives 2% (n = 43,000). AID 1508649; active = clear falling dose curves in both reporters; inconclusive = both reporters move, but less clearly or upward; inactive = either reporter flat; the % is the NLuc reporter signal
#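 Rat S16 Pmp22-F2sN cells, 500-1,000/well in phenol red-free DMEM + 10% FBS, compound-treated 24 h (37C, 5% CO2). Luminescence: FLuc read, Stop&Glo added, NLuc read.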
# OvCa metastasis = blocks SKOV3ip1 adhesion and invasion in omental model | SKOV3ip1-GFP adhesion/invasion on 3D omental model, fluorescence | Potency, µM (series often up to 45.8 µM), without a hit: top-dose activity change, negative = inhibition, actives largely listed as inhibitors | actives 0.1% (n = 46,000) | AID 1963576;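 note: plate controls were DMSO wells for no effect and tomatine positive control wells for full effect; nearly all actives have a fitted effect of over 65% in size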
#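 qHTS, 4-pt dose (0.36-46 umol/L); SKOV3ip1-GFP, 1,200 cells/well, no FBS; primary omental fibroblast/mesothelial co-culture 48 h pre-grown; 2 h RT + 16 h 37 C; PBS wash, 4% PFA; GFP count 488/509 nm.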
# p53null 39C tox = p53 null cell cytotoxicity, nonpermissive temperature | H1299 p53-null (neo) cells, 39C, ATPlite viability, 24 h | Potency, µM (top dose mostly 46.1 µM), without a hit: at the highest dose activity, negative = cell killing, usual class: cytotoxic | actives 0.97% (n = 55,000) | AID 904;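 note: 0% = DMSO only and -100% = full killing by 100 µM tamoxifen; nearly all actives have a fitted effect of over 50% in size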
#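 Temperature-shift cytotoxicity format: compound titrations on p53-null or A138V-expressing H1299 cells held 24 hr at 39C, cell ATP then measured, AC50 from Hill model.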
# p53null 32C tox = p53 null cell cytotoxicity, permissive temperature; H1299-neo p53 null cells, ATP luminescence, 24 h, 32C; Potency, µM (titrated, usually from 46.1 µM), without a hit: at the highest dose activity change, negative = cytotoxicity, usual class: cytotoxic; actives 0.62% (n = 55,000); AID 903;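 note: 0% = DMSO only and -100% = full killing by 100 µM tamoxifen; nearly all actives have a fitted effect of over 55% in size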
#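 ATP-content luminescence in p53-null H1299-neo cells after 24 h compound exposure (up to 46 uM) at 32C permissive temperature; 0% and 100% killing set by DMSO and 100 uM tamoxifen; Hill-equation AC50.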
# mTORC1 inh = mTORC1 pathway inhibition measured by phospho-rpS6; Tsc2-/- p53-/- MEF, phospho-rpS6 immunofluorescence/PI, 24 h; Potency, µM (top dose mostly 38.3 µM), inactives show top-dose activity change, negative = inhibition, usual class: inhibitors; actives 0.78% (n = 44,000);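 note: plate controls were DMSO for no effect and rapamycin for full effect; nearly all actives have a fitted effect of over 50% in size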
#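 Tsc2-/-, p53-/- MEFs (empty-vector stable line) in DMEM + 10% FBS were treated with compounds 24 h at 37 degree Celsius, fixed, and immunostained for phospho-rpS6 (Alexa-488) with propidium iodide counterstain. Laser-scanning cytometry gave % positive cells, normalized against 7.5 nM rapamycin and DMSO.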
# * hit, by the source's call; i = inactive; ? = inconclusive; . = no result shown. A selection: hits, their analogues and other compounds. The true share with any hit is near 3%. Unless noted, calls come from the whole dose curve; as a rule, active = well fitted curve in the direction sought with a large enough effect; inconclusive = small, poorly fitted or top-dose-only effect, or another doubt; inactive = no such curve, though single readings can be large; an effect the other way counts as inactive or inconclusive. Unless noted, % is set by controls: 0 for no effect and ±100 for the full control effect; potency is the fitted concentration of half-maximal effect.
SMILES,S16 viability,PMP22 txn prim,OvCa metastasis,p53null 39C tox,p53null 32C tox,mTORC1 inh
CCOC(=O)c1ccc(NC(=O)Cn2cc(C(=O)c3ccc(Cl)cc3)c(=O)c3ccc(C)nc32)cc1,?,12µM*,-7%,-21%,5%,3%
CCOc1ccc(C(=O)Nc2onc3c2CCCC3)cc1,-2%,?,1%,4µM*,6.3µM*,2%
O=C(Nc1cccc(Cl)c1)c1cc(-c2ccc3c(c2)OCCO3)on1,-2%,-16%,-4%,?,?,-15%
CCc1ccc(NC(=O)Cn2c(=O)n(-c3ccccc3)c(=O)c3ccc(C(=O)NCc4ccc5c(c4)OCO5)cc32)cc1,5%,?,-2%,-15%,-14%,?
C#CCN1C(=O)C(O)(CC(=O)c2ccc(OC)c(OC)c2)c2cc(Br)ccc21 (centres undefined),?,?,?,?,6%,5.2µM*
Oc1ccc([C@@H]2Oc3ccc(O)cc3[C@@H]3CCC[C@@H]32)cc1,.,.,12%,.,.,.
CC(C)NC(=O)C1CCC(Cn2c(=O)c3sccc3n(CC(=O)Nc3ccccc3)c2=O)CC1 (centres undefined),25µM*,?,-2%,1%,0%,1%
Clc1ccc(Nc2nnc(Cc3ccncc3)c3ccccc23)cc1,.,.,-16%,.,.,.
COc1ccc(NC(=O)CSc2nnc(-c3ccc(C)cc3)o2)cc1,-3%,-37%,i,15%,-9%,-4%
CCCCCCCCCCCCc1ccc(S(=O)(=O)Nc2nncs2)cc1,.,.,-13%,.,.,.
Cc1cn2c(=O)cc(COC(=O)c3cccc(NC(=O)c4ccc(C(C)(C)C)cc4)c3)nc2s1,9%,3%,i,0.79µM*,2.5µM*,8%
N#Cc1c(-n2ncnc2-c2ccc(F)cc2)sc2c1CCCCC2,2%,-11%,-4%,?,10µM*,3%
CCNC(=O)c1ccc2c(c1)nc1n2CCCCC1,4%,1%,i,?,?,2%
CC(C)CCNC(=O)c1ccc2c(c1)nc1n2CCCCC1,1%,-15%,-3%,6.3µM*,7.9µM*,0%
CCCN(C(=O)Cn1nc(Cc2cccnc2)c2ccccc2c1=O)c1ccc(C(C)C)cc1,-9%,?,-2%,?,?,-10%
COc1ccc(CNC(=O)c2nc(SCc3ccc(C)cc3)ncc2Cl)cc1,-2%,?,-16%,-16%,-10%,-2%
O=C(c1cc(Cc2n[nH]c(=O)c3ccccc23)ccc1F)N1CCN(C(=O)C2CC2)CC1,.,.,0%,.,.,.
C[C@@H](Oc1ccc2[nH]nc(C=Cc3cnn(CCO)c3)c2c1)c1c(Cl)cncc1Cl,.,.,3%,.,.,.
CC(C)(C)OC(=O)N1CCC(c2c(C(=O)NCCN3CCC(Cc4ccccc4)CC3)cnn2-c2ccc(F)cc2)CC1,?,?,?,25µM*,?,?
CCCSc1ncc(Cl)c(C(=O)N(Cc2ccccc2)c2ccc(OC)cc2)n1,-21%,?,?,48%,25%,-13%
O=C(NCCc1ccccc1)c1ccc(Cn2c(=O)c3cccn3c3cccnc32)cc1,11%,-35%,9%,-6%,-1%,1%
CCn1c(-c2nonc2N)nc2cncc(CNC3CCNCC3)c21,.,.,-21%,.,.,.
COc1ccccc1Nc1nn2c(=O)c3ccc(C(=O)NCc4ccc(F)cc4)cc3nc2s1,14µM*,4.6µM*,-14%,4µM*,-12%,-10%
CCN(c1ccccc1)S(=O)(=O)c1nnc(NC(=O)c2cccs2)s1,-18%,-5%,8%,1µM*,1.3µM*,3%
CCOc1cc(CNCCc2ccccc2)ccc1OCC(=O)NC(C)(C)C,.,.,.,16µM*,-1%,.
SMILES,S16 viability,PMP22 txn prim,OvCa metastasis,p53null 39C tox,p53null 32C tox,mTORC1 inh
CCS(=O)(=O)c1ncc(Cl)c(C(=O)Nc2ccc(S(=O)(=O)N(C)c3ccccc3)cc2)n1,4.5µM*,1µM*,-12%,?,36%,0.41µM*
CCN(CC)CCOC(=O)c1ccc(NC(=O)CSc2cc(=O)n(CC)c3ccccc23)cc1,?,?,-6%,2.5µM*,4%,-1%
CC(C)c1ccccc1Cc1cc(C(=O)Nc2ccc(S(=O)(=O)c3ccccc3C(C)(C)C)cc2)c(O)c(O)c1O,.,.,-24%,.,.,.
COCCCn1c(=N)c(C(=O)NC2CCCC2)cc2c(=O)n3cc(C)ccc3nc21,5%,-5%,i,4%,0%,0%
CCc1cc(Nc2nccc(-c3c(-c4ccc(OC)c(C(=O)Nc5c(F)cccc5F)c4)nc4ccccn34)n2)c(OC)cc1N1CCC(N2CCN(S(C)(=O)=O)CC2)CC1,.,.,2%,.,.,.
CCCOc1ccc(-c2nc3ccccc3c(=O)o2)cc1,8%,-2%,i,5µM*,16µM*,5%
CCc1c(C)sc2c1CCN(Cc1ccccc1F)C2c1ccccc1 (centres undefined),8.9µM*,3.4µM*,-7%,23%,25%,9%
COCCOC(=O)C1=C(C)NC2=C(C(=O)CC(c3ccccc3OC)C2)C1c1cccc(O)c1 (centres undefined),.,.,8%,.,.,.
CCOC(=O)c1cccc(NC(=O)c2cc3ccccn3n2)c1,.,.,1%,10µM*,13µM*,0%
Cc1ccc2[nH]cc(C(c3ccccc3)c3ccc(Cl)s3)c2c1 (centres undefined),?,-30%,-8%,25µM*,20µM*,?
Cc1cc(-c2ncc(CC(=O)Nc3ccc(-c4cnccn4)cn3)cc2C)ccn1,.,.,-1%,.,.,.
CC1(C)CNc2cc(NC(=O)c3cccnc3NCc3ccncc3)ccc21,.,.,6%,.,.,.
COc1ccc(-c2noc(CSc3nnc(-c4ccncc4)n3-c3ccc(OC)cc3)n2)cc1,?,2.4µM*,-9%,10%,7%,-3%
CCOc1ccc(NC(=O)Cn2c(=O)n(-c3ccccc3)c(=O)c3ccc(C(=O)NCc4ccc5c(c4)OCO5)cc32)cc1,-18%,?,24%,16µM*,-10%,-11%
Cc1ccc(NC(=O)c2cc3ccccn3n2)cc1F,.,.,i,?,13µM*,0%
COc1ccc2cc(CNc3ccccc3)c(=O)n(CC(=O)Nc3ccc(C)cc3C)c2c1,-11%,-18%,i,12%,9%,7.4µM*
C=CC(=O)N1CCC[C@@H](n2nc(-c3ccc(Oc4ccccc4)cc3)c3c(N)ncnc32)C1,.,.,0%,.,.,.
COc1ccc(CNC(=O)c2ccc3nc(C(C)C)oc3c2)cc1OC,28µM*,?,i,1%,-2%,0%
